Reference: PubChem BioAssay (Tox21)
Inconclusive results are not listed. Where a call stands in place of a potency, no number is given. A number with no mark means an inactive call. The source made the active and inactive calls. Unless noted, the call rests on the fitted dose curve.

Legend:
[1] = qHTS assay to identify small molecule agonists of the NFkB signaling pathway (AID 1159509; active means well fitted curve in the direction sought with a large enough effect in the signal ratio in the repeat runs, not every such curve was filed as active; the % refers to the signal ratio); settings: NFkB-bla ME-180 cells, beta-lactamase FRET ratio, 5 h; series mostly up to 61 µM
Method in brief: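 Readout: FRET fluorescence, 405 nm excitation, 460/530 nm emission; beta-lactamase expression disrupts FRET. Cells: ME-180 stably carrying NF-kB-driven bla reporter. Compound exposure 5 hr, 37 C, 5% CO2.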

[2] = qHTS assay to identify small molecule agonists of the NFkB signaling pathway - cell viability counter screen (AID 1159515); settings: NFkB-bla ME-180 viability, CellTiter-Glo luminescence, 5 h; series mostly up to 61 µM; further: nearly all actives have a fitted effect of over 55% in size
Method in brief: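 Cells are seeded (2,000 NFkB-bla ME-180 per well), rested overnight, and dosed with DMSO-dissolved compounds for 5 hr at 37 C. Viability is then read by CellTiter-Glo luminescence after 30 min at room temperature.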

[3] = qHTS assay to identify small molecule agonists of the endoplasmic reticulum stress response signaling pathway (AID 1159516; active means well fitted activation curve with a large enough effect in the signal ratio in the repeat runs, not every such curve was filed as active; the % refers to the signal ratio); settings: ESRE-bla HeLa, ER stress beta-lactamase reporter, 5 h; series mostly up to 61 µM
Method in brief: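 Cells are seeded at 1,500 per well and incubated overnight. Compounds in DMSO are added for 5 hr at 37 C, then beta-lactamase FRET substrate for 2 hr at room temperature, and fluorescence at 460 and 530 nm is measured.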

[4] = qHTS assay to identify small molecule agonists of the endoplasmic reticulum stress response signaling pathway - cell viability counter screen (AID 1159517); settings: ESRE-bla HeLa viability, CellTiter-Glo luminescence, 5 h; series mostly up to 61 µM;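 further: HeLa cells carrying an ER stress response element beta-lactamase reporter; nearly all actives have a fitted effect of over 50% in size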
Method in brief: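 Cytotoxicity of test compounds toward ESRE-bla HeLa cells was assessed after 5 hr exposure. The luminescent CellTiter-Glo signal was measured 30 min after reagent addition.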

[5] = qHTS assay to identify small molecule antagonists of the retinoid-related orphan receptor gamma (ROR-gamma) signaling pathway - cell viability counter screen (AID 1159520; active means well fitted curve in the direction sought with a large enough effect in the repeat runs; an effect the other way counts as inactive or inconclusive; further: nearly all actives have a fitted effect of over 50% in size); settings: Tet-on RORgamma CHO cells viability, ATP luminescence, 16 h; series mostly up to 92.4 µM
Method in brief: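 Tet-on ROR gamma CHO cells (1,000/well) were plated 4 hr, given compounds in DMSO for 2 hr at 37 C, then induced with 1 uM final doxycycline for 16 hr. Viability was read as ATP by CellTiter-Glo luminescence after 30 min.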

[6] = biological target: Nuclear receptor ROR-gamma (Homo sapiens) (UniProt P51449); assay: qHTS assay to identify small molecule antagonists of the retinoid-related orphan receptor gamma (ROR-gamma) signaling pathway (AID 1159521; active means well fitted curve in the direction sought with a large enough effect in the repeat runs; an effect the other way counts as inactive or inconclusive; further: nearly all actives have a fitted effect of over 50% in size; further: potency means the concentration at half of the fitted maximal effect); settings: Tet-on RORgamma CHO cells, RORE-luciferase, 16 h; series mostly up to 92.4 µM
Method in brief: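 Decreased RORE-driven luciferase luminescence indicates antagonism. Tet-on RORγ CHO cells received compound, then 1 uM final doxycycline 2 h later; signal read after 16 h incubation.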

[7] = qHTS assay to identify small molecule agonists of the AP-1 signaling pathway - cell viability counter screen (AID 1159525); settings: ME-180 AP-1-bla cells viability, ATP luminescence, 5 h; series mostly up to 76.8 µM; further: nearly all actives have a fitted effect of over 55% in size
Method in brief: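 Each titration point was normalised to DMSO and tetra n-octyl ammonium bromide controls. The read was Cell Titer Glo luminescence after 30 min at RT, following 5 h compound exposure of ME-180 AP-1-bla cells at 37 °C.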

[8] = qHTS assay to identify small molecule agonists of the AP-1 signaling pathway (AID 1159526); settings: ME-180 (cervical carcinoma) AP-1-bla reporter, beta-lactamase FRET ratio, 5 h; series mostly up to 76.8 µM; further: potency means the concentration at half of the fitted maximal effect
[9] = biological target: Retinoic acid receptor RXR-alpha (Homo sapiens) (UniProt P19793); assay: qHTS assay to identify small molecule agonists of the RXR signaling pathway (AID 1159527); settings: HEK293T RXRa-UAS-bla, beta-lactamase ratio, 16 h; series mostly up to 76.8 µM; further: nearly all actives have a fitted effect of over 35% in size; further: potency means the concentration at half of the fitted maximal effect
Retinoic acid receptor RXR-alpha (Homo sapiens), sequence (P19793 whole entry, looked up): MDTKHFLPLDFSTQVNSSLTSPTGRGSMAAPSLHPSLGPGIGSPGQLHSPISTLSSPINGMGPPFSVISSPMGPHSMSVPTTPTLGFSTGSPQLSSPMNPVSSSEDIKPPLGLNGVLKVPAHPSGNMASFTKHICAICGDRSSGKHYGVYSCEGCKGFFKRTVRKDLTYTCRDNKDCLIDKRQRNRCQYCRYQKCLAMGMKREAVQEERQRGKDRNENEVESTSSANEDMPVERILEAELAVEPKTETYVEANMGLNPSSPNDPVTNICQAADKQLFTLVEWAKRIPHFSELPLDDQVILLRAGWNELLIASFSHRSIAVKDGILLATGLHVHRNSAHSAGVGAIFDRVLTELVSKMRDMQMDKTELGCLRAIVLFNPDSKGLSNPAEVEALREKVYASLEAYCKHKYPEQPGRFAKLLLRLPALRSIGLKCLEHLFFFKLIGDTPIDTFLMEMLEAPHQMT
Method in brief: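 16 hr incubation of compound-treated RXR-alpha-UAS-bla HEK 293T cells (2% charcoal-stripped FBS, 37 C) preceded a 2 hr room-temperature LiveBLAzer FRET substrate step and blue/green fluorescence measurement.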

## CCC(=O)c1cccc(Cl)c1
[1]
  outcome: inactive
[2]
  outcome: inactive
[3]
  outcome: inactive
[4]
  outcome: inactive
[5]
  Potency: inactive
[6]
  Potency: inactive
[7]
  outcome: inactive
[8]
  Potency: inactive
[9]
  Potency: inactive

## CC(=O)N[C@@H](CCC(N)=O)C(=O)O
[1]
  outcome: inactive
[2]
  outcome: inactive
[3]
  outcome: inactive
[4]
  outcome: inactive
[5]
  Potency: inactive
[6]
  Potency: inactive
[7]
  outcome: inactive
[8]
  Potency: inactive
[9]
  Potency: inactive

## COC(=O)c1ccc(C(=O)OC)c(C(=O)OC)c1
[1]
  outcome: inactive
[2]
  outcome: inactive
[3]
  outcome: inactive
[4]
  outcome: inactive
[5]
  Potency: inactive
[6]
  Potency: inactive
[7]
  outcome: inactive
[8]
  Potency: inactive
[9]
  Potency: inactive

## CC1(C)SC(C)(C)SC(C)(C)S1
[1]
  outcome: inactive
[2]
  outcome: inactive
[3]
  outcome: inactive
[4]
  outcome: inactive
[5]
  Potency: inactive
[6]
  Potency: inactive
[7]
  outcome: inactive
[8]
  Potency: inactive
[9]
  Potency: inactive

## CCO[Si](CCCN=C=O)(OCC)OCC
[1]
  outcome: inactive
[2]
  outcome: inactive
[3]
  outcome: inactive
[4]
  outcome: inactive
[5]
  Potency: inactive
[6]
  Potency: inactive
[7]
  outcome: inactive
[8]
  Potency: inactive

## O=c1[nH]c2ccccc2c(=O)n1CCCl
[1]
  outcome: inactive
[2]
  outcome: inactive
[3]
  outcome: inactive
[4]
  outcome: inactive
[5]
  Potency: inactive
[6]
  Potency: inactive
[7]
  outcome: inactive
[8]
  Potency: inactive
[9]
  Potency: inactive

## CCN(CC)C(=O)c1ccc(O)c(OC)c1
[1]
  outcome: inactive
[2]
  outcome: inactive
[3]
  outcome: inactive
[4]
  outcome: inactive
[5]
  Potency: inactive
[6]
  Potency: inactive
[7]
  outcome: inactive
[8]
  Potency: inactive
[9]
  Potency: inactive

## CNc1ncnc2nc[nH]c12
[1]
  outcome: inactive
[2]
  outcome: inactive
[3]
  outcome: inactive
[4]
  outcome: inactive
[5]
  Potency: inactive
[6]
  Potency: inactive
[7]
  outcome: inactive
[8]
  Potency: inactive
[9]
  Potency: inactive

## CCCCCCOC(=O)CC(CC(=O)OCCCCCC)(OC(=O)CCC)C(=O)OCCCCCC
[1]
  outcome: inactive
[2]
  outcome: inactive
[3]
  outcome: inactive
[4]
  outcome: inactive
[5]
  Potency: inactive
[6]
  Potency: inactive
[7]
  outcome: inactive
[8]
  Potency: inactive

## C=C(C)[C@@H]1CCC2=CC(=O)C[C@@H](C)[C@]2(C)C1
[1]
  outcome: inactive
[2]
  outcome: inactive
[3]
  outcome: inactive
[4]
  outcome: inactive
[5]
  Potency: inactive
[6]
  Potency: inactive
[7]
  outcome: inactive
[8]
  Potency: inactive
[9]
  Potency: inactive

## CCCCc1ccc2cccc(S(=O)(=O)O)c2c1
[1]
  outcome: inactive
[2]
  outcome: inactive
[3]
  outcome: inactive
[4]
  outcome: inactive
[5]
  Potency: inactive
[6]
  Potency: inactive
[7]
  outcome: inactive
[8]
  Potency: inactive
[9]
  Potency: inactive

## CC1CCN(CCCC(=O)c2ccc(F)cc2)CC1
[1]
  outcome: inactive
[2]
  outcome: inactive
[3]
  outcome: inactive
[4]
  outcome: inactive
[5]
  Potency: inactive
[6]
  Potency: inactive
[7]
  outcome: inactive
[8]
  Potency: inactive
[9]
  Potency: inactive

## CCO[Si](C)(OCC)OCC
[1]
  outcome: inactive
[2]
  outcome: inactive
[3]
  outcome: inactive
[4]
  outcome: inactive
[5]
  Potency: inactive
[6]
  Potency: inactive
[7]
  outcome: inactive
[8]
  Potency: inactive

## O=C1C(CCS(=O)c2ccccc2)C(=O)N(c2ccccc2)N1c1ccccc1 (centres undefined)
[1]
  outcome: inactive
[2]
  outcome: inactive
[3]
  outcome: inactive
[4]
  outcome: inactive
[5]
  Potency: inactive
[6]
  Potency: inactive
[7]
  outcome: inactive
[8]
  Potency: inactive
[9]
  Potency: inactive

## C=CC(=O)N1CCOCC1
[1]
  outcome: inactive
[2]
  outcome: inactive
[3]
  outcome: inactive
[4]
  outcome: inactive
[5]
  Potency: inactive
[6]
  Potency: inactive
[7]
  outcome: inactive
[8]
  Potency: inactive
[9]
  Potency: inactive

## Nc1ncnc2c1ncn2Cc1c(F)cccc1Cl
[1]
  outcome: inactive
[2]
  outcome: inactive
[3]
  outcome: inactive
[4]
  outcome: inactive
[5]
  Potency: inactive
[6]
  Potency: inactive
[7]
  outcome: inactive
[8]
  Potency: inactive
[9]
  Potency: inactive

## COc1cccc(Br)c1
[1]
  outcome: inactive
[2]
  outcome: inactive
[3]
  outcome: inactive
[4]
  outcome: inactive
[5]
  Potency: inactive
[6]
  Potency: inactive
[7]
  outcome: inactive
[8]
  Potency: inactive
[9]
  Potency: inactive

## CCCCC=O
[1]
  outcome: inactive
[2]
  outcome: inactive
[3]
  outcome: inactive
[4]
  outcome: inactive
[5]
  Potency: inactive
[6]
  Potency: inactive
[7]
  outcome: inactive
[8]
  Potency: inactive
[9]
  Potency: 17.4 µM (active)

## C=CCOc1nc(OCC=C)nc(OCC=C)n1
[1]
  outcome: inactive
[2]
  outcome: inactive
[3]
  outcome: inactive
[4]
  outcome: inactive
[5]
  Potency: inactive
[6]
  Potency: inactive
[7]
  outcome: inactive
[8]
  Potency: inactive
[9]
  Potency: inactive

## CCn1c(=O)c2c(nc(/C=C/c3ccc(OC)c(OC)c3)n2C)n(CC)c1=O
[1]
  outcome: inactive
[2]
  outcome: inactive
[3]
  outcome: inactive
[4]
  outcome: inactive
[5]
  Potency: inactive
[6]
  Potency: inactive
[7]
  outcome: inactive
[8]
  Potency: inactive
[9]
  Potency: inactive

## OC[C@H]1O[C@@H]2O[C@H]3[C@H](O)[C@@H](O)[C@@H](O[C@H]4[C@H](O)[C@@H](O)[C@@H](O[C@H]5[C@H](O)[C@@H](O)[C@@H](O[C@H]6[C@H](O)[C@@H](O)[C@@H](O[C@H]7[C@H](O)[C@@H](O)[C@@H](O[C@H]8[C@H](O)[C@@H](O)[C@@H](O[C@H]9[C@H](O)[C@@H](O)[C@@H](O[C@H]1[C@H](O)[C@H]2O)O[C@@H]9CO)O[C@@H]8CO)O[C@@H]7CO)O[C@@H]6CO)O[C@@H]5CO)O[C@@H]4CO)O[C@@H]3CO
[1]
  outcome: inactive
[2]
  outcome: inactive
[3]
  outcome: inactive
[4]
  outcome: inactive
[5]
  Potency: inactive
[6]
  Potency: inactive
[7]
  outcome: inactive
[8]
  Potency: inactive

## O=[N+]([O-])c1ccc(Oc2ccc([N+](=O)[O-])cc2)cc1
[1]
  outcome: inactive
[2]
  outcome: inactive
[3]
  outcome: inactive
[4]
  outcome: inactive
[5]
  Potency: inactive
[6]
  Potency: inactive
[7]
  outcome: inactive
[8]
  Potency: inactive

## CSc1ccc(C=O)cc1
[1]
  outcome: inactive
[2]
  outcome: inactive
[3]
  outcome: inactive
[4]
  outcome: inactive
[5]
  Potency: inactive
[6]
  Potency: inactive
[7]
  outcome: inactive
[8]
  Potency: inactive
[9]
  Potency: inactive

## c1cc(CN2CCCCC2)cc(OCCCNc2nc3ccccc3s2)c1
[1]
  outcome: inactive
[2]
  outcome: inactive
[3]
  outcome: inactive
[4]
  outcome: inactive
[5]
  Potency: inactive
[6]
  Potency: 26.6 µM (active)
[7]
  outcome: inactive
[8]
  Potency: 26.8 µM (active)

## Cc1ccc(Nc2ccc(O)c3c2C(=O)c2ccccc2C3=O)cc1
[1]
  outcome: inactive
[2]
  outcome: inactive
[3]
  outcome: inactive
[4]
  outcome: inactive
[5]
  Potency: inactive
[6]
  Potency: inactive
[7]
  outcome: inactive
[8]
  Potency: inactive

## NS(=O)(=O)c1cc2c(cc1Cl)NC(CSCc1ccccc1)=NS2(=O)=O
[1]
  outcome: inactive
[2]
  outcome: inactive
[3]
  outcome: inactive
[4]
  outcome: inactive
[5]
  Potency: inactive
[6]
  Potency: inactive
[7]
  outcome: inactive
[8]
  Potency: inactive

## C#CC(C)(O)CC(C)C (centres undefined)
[1]
  outcome: inactive
[2]
  outcome: inactive
[3]
  outcome: inactive
[4]
  outcome: inactive
[5]
  Potency: inactive
[6]
  Potency: inactive
[7]
  outcome: inactive
[8]
  Potency: inactive
